# Source: PubChem BioAssay
# For some assays here: Measured potencies and affinities stand elsewhere. Activity calls are given as the source filed them.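 How the source made its calls, unless noted: active means calcium signal ratio cut to more than 3 SD under the fully stimulated control mean yet still positive, in both repeats and the primary screen; inactive means the rest.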
# Experiments:
# [1] = tested on: TRPC4 beta (transient receptor potential cation channel C4), mouse; experiment: activators of mouse TRPC4 channel, confirmation, cell-based, Fluo4 calcium, HEK293 TRPC4beta/mu-opioid, duplicates, 10 µM (AID 2426;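 active means fluorescence ratio normalized to control raised more than 50% in primary screen plus both repeat runs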;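 further: percent rise of integrated ratio over buffer wells lacking compound which define 0%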); settings: Fluo4 calcium fluorescence, at 10 µM; stronger effect = higher value
# [2] = tested on: transient receptor potential cation channel C4 beta (TRPC4), mouse; experiment: activators of mouse TRPC4 channel, confirmation, cell-based, second round, Fluo4, HEK293 TRPC4beta/mu-opioid, 1 µM (AID 2461;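 active means primary screen active and over 50% activation in each of two duplicate runs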;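 on activation: 0% = wells without test compound as baseline of integrated fluorescence ratio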); settings: Fluo4 calcium fluorescence, at 1 µM; stronger effect = higher value
# [3] = tested on: TRPC4 (transient receptor potential cation channel C4 beta), mouse; experiment: positive allosteric modulators of mouse TRPC4, confirmation, cell-based, second round, Fluo-4, HEK293 TRPC4beta/mu-opioid, 1 µM (AID 2554;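 active means primary screen hit whose fluorescence ratio, in both repeats, exceeds the weak agonist control mean by 3 SD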); settings: DAMGO EC20, Fluo-4 calcium flux, at 1 µM; stronger effect = higher value
# [4] = tested on: TRPC4 beta (transient receptor potential cation channel C4), mouse; experiment: positive allosteric modulators of mouse TRPC4, confirmation, cell-based, Fluo-4, HEK293 TRPC4beta/mu-opioid (AID 2555;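 active means primary screen hit whose calcium fluorescence ratio, in both repeats, exceeds the weak agonist control mean by 3 SD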); settings: DAMGO EC20, Fluo-4 calcium flux, at 10 µM; stronger effect = higher value
# [5] = target: Short transient receptor potential channel 4 (Mus musculus) (UniProt Q9QUQ5); experiment: inhibitors of mouse TRPC4 channel, confirmation, cell-based, Fluo4, HEK293 TRPC4beta/mu-opioid (AID 2636;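 active means calcium signal cut by more than 3 SD below the full-agonist control yet still positive, in both repeats and the earlier primary screen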); settings: DAMGO, Fluo4 calcium flux, at 10 µM; stronger effect = higher value
# Chain of Short transient receptor potential channel 4 (Mus musculus) (Q9QUQ5 whole entry, looked up): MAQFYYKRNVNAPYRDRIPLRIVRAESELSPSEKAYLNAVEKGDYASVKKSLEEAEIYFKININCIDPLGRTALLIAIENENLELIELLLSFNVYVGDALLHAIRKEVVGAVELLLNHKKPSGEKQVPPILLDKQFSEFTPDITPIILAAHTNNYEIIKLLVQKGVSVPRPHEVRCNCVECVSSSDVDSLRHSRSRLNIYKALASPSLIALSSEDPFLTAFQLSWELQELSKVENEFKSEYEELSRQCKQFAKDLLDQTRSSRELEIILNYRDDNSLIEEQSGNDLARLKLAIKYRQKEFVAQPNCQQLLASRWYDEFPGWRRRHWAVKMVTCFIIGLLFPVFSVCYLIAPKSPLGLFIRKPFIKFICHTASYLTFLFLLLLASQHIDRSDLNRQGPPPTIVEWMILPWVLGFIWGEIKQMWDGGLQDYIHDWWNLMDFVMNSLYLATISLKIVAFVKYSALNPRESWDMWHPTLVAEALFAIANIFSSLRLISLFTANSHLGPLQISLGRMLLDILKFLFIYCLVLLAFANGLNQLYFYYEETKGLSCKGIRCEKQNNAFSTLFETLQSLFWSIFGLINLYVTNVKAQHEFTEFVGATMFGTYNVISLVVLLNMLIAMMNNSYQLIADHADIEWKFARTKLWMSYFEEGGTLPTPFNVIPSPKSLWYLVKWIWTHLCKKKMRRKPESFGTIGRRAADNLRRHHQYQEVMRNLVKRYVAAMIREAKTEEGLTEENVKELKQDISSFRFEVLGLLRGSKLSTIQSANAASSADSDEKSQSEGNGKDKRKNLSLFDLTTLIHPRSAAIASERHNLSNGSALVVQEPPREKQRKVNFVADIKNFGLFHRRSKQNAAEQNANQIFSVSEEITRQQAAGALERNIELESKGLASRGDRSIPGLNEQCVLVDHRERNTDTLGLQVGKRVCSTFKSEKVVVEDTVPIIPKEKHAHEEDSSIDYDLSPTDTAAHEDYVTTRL
# [6] = target: Short transient receptor potential channel 4 (Mus musculus) (UniProt Q9QUQ5); experiment: inhibitors of mouse TRPC4 channel, confirmation, cell-based, second round, Fluo4, HEK293 TRPC4beta/mu-opioid, 1 µM (AID 2637); settings: Fluo4 calcium flux, DAMGO, at 1 µM; stronger effect = higher value;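 on inhibition: percent of integrated ratio relative to wells lacking test compound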
# [7] = target: Short transient receptor potential channel 4 (Mus musculus) (UniProt Q9QUQ5); experiment: TRPC4 positive allosteric modulators, dose response, cell-based, HEK293 TRPC4/mu-opioid, Fluo-4 calcium, EC20 DAMGO (AID 434941;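 active means earlier screen potentiator hit that boosts the TRPC4 ion channel at some dose, with a dose response; inactive means no potentiation, no dose response, or not a prior hit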;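 further: calcium entry triggered by an EC20 dose of DAMGO at the co-expressed mu-opioid receptor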)
# [8] = target: Short transient receptor potential channel 4 (Mus musculus) (UniProt Q9QUQ5); experiment: mouse TRPC4 channel inhibitors, dose response, cell-based, HEK293 TRPC4/mu-opioid, Fluo-4 calcium (AID 434942;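 active means primary screen inhibitor hit that blocks the TRPC4 channel at some tested dose, yielding a dose curve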)
# [9] = target: Short transient receptor potential channel 6 (Mus musculus) (UniProt Q61143); experiment: inhibition of mouse TRPC6 channel, confirmation, selectivity assay for TRPC4 inhibitor project, cell-based, HEK293, membrane potential dye, duplicate (AID 434948;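 active means active in primary screen and both duplicates, each dropping signal beyond three positive-control SD with fluorescence still positive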); settings: HEK293 TRPC6, membrane potential dye fluorescence, at 10 µM; inhibition: stronger effect = higher value, stimulated with maximal-effect acetylcholine unless noted; outcome: stimulated with maximal-effect acetylcholine unless noted
# Chain of Short transient receptor potential channel 6 (Mus musculus) (Q61143 whole entry, looked up): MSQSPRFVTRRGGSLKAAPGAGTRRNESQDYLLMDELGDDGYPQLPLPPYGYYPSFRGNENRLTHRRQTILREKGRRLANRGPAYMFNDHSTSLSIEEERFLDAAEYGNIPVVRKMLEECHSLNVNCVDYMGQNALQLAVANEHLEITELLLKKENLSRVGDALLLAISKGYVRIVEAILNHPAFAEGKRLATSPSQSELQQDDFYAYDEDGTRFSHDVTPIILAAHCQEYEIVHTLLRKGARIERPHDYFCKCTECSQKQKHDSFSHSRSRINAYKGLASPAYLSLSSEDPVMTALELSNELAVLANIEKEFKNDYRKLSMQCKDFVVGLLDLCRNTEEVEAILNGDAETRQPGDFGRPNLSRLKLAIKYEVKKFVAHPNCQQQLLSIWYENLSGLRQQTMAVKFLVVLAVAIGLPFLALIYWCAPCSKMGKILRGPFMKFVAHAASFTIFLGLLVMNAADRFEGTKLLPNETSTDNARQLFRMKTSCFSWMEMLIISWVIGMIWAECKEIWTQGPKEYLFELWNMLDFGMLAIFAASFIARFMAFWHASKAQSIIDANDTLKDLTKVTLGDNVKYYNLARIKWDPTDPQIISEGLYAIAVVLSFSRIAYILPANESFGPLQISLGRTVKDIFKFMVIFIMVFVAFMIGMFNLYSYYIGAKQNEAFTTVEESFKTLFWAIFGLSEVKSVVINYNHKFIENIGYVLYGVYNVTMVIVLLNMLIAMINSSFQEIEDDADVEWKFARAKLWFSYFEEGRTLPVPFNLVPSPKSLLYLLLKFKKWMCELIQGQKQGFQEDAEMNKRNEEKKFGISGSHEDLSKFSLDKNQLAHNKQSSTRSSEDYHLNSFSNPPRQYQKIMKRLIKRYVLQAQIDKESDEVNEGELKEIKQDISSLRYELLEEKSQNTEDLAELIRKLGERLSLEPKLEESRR
# [10] = target: Short transient receptor potential channel 6 (Mus musculus) (UniProt Q61143); experiment: activation of mouse TRPC6 channel, confirmation, selectivity assay for TRPC4 activator project, cell-based, HEK293, membrane potential dye, duplicate (AID 434950;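 active means membrane potential signal rise above negative control mean plus 3 SD in both duplicates, also active in the earlier TRPC4 screen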;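 on activation: 0% = buffer only wells and 100% = acetylcholine maximal-effect wells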); settings: HEK293 TRPC6, membrane potential fluorescence, at 10 µM; stronger effect = higher value
# [11] = target: Short transient receptor potential channel 6 (Mus musculus) (UniProt Q61143); experiment: TRPC6 potentiation by TRPC4 potentiator hits, confirmation, selectivity assay for TRPC4 potentiator project, HEK293 cells, membrane potential dye, duplicate (AID 434952;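 active means compound raising the membrane signal above positive-control mean plus 3 SD in both repeats, and a primary screen hit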); settings: HEK293 TRPC6, membrane potential dye fluorescence, at 10 µM; maximal acetylcholine added after compound unless noted
# [12] = target: Short transient receptor potential channel 4 (Mus musculus) (UniProt Q9QUQ5); experiment: calcium flux activators in TRPC4/5HT1a cells, counter-screen for TRPC4 activator project, cell-based, second counter screen, HEK293 TRPC4/5HT1a, Fluo-4 (AID 434977;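 active means calcium signal rise above buffer-control mean plus 5 SD in both duplicates, and also a hit in the primary screen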); settings: Fluo-4 calcium flux, at 10 µM; stronger effect = higher value
# [13] = calcium flux inhibitors in TRPC4/5HT1a cells, confirmation, counter-screen for TRPC4 inhibitor project, cell-based, second counter screen, HEK293 TRPC4/5HT1a, Fluo-4 (AID 434978;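 active means primary screen active whose calcium signal fell more than 3 SD beyond the full-serotonin control mean in both duplicate plates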;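 further: serotonin given first at submaximal then at maximal dose after compound preincubation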); settings: Fluo-4 calcium flux, at 10 µM; inhibition: stronger effect = higher value, serotonin added to trigger calcium flux unless noted; outcome: serotonin added to trigger calcium flux unless noted
# [14] = tested on: TRPC4 (mouse), co-expressed with 5HT1a in HEK293; experiment: calcium flux potentiators in TRPC4/5HT1a cells, confirmation, counter-screen for TRPC4 potentiator project, cell-based, second counter screen, HEK293 TRPC4/5HT1a, Fluo-4 (AID 434979;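 active means signal rise over 3 SD above mean of control wells given weak agonist, in both repeats and first screen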); settings: Fluo-4 calcium flux, at 10 µM; outcome: serotonin added at its EC20 dose unless noted; potentiation: stronger effect = higher value, serotonin added at its EC20 dose unless noted
# [15] = calcium flux activation in mu-opioid HEK293 cells, confirmation, counter-screen for TRPC4 activator project, cell-based, HEK293 mu-opioid receptor line (AID 449723;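 active means hit in primary screen, with calcium signal over 5 SD above buffer well mean in both duplicates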;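 further: counter screen cells carry the mu-opioid receptor alone and lack TRPC4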); settings: Fluo-4 calcium fluorescence, at 10 µM; stronger effect = higher value
# [16] = calcium flux enhancement in mu-opioid HEK293 cells, confirmation, counter-screen for TRPC4 allosteric potentiator project, cell-based, HEK293 mu-opioid receptor line (AID 449724;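 active means calcium signal rise more than 3 SD above the low-dose agonist control mean, in both duplicate plates and the primary screen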); settings: Fluo-4 calcium flux, at 10 µM; compound added before EC20 DAMGO stimulus unless noted
# [17] = thallium flux activation in parental CHO cells, counter-screen for KCNQ1 potentiator project (AID 493006;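 active means duplicate-averaged activation above buffer control mean plus 5 SD of those controls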); settings: parental CHO-K1 cells, FluxOR thallium flux, at 10 µM; stronger effect = higher value
smiles,measurement,setting,value
COc1ccc2c(c1O)[C@]13CCN(C)[C@H](C2)[C@@H]1CCC(=O)C3,activation,[1],82% (active)
same,activation,[2],99% (active)
same,outcome,[3],inactive
same,outcome,[4],inactive
same,outcome,[5],inactive
same,outcome,[6],inactive
same,outcome,[7],inactive
same,outcome,[8],inactive
same,outcome,[9],inactive [setting not given]
same,activation,[10],29.5% (active)
same,outcome,[11],inactive [setting not given]
same,outcome,[12],inactive
same,outcome,[13],inactive [setting not given]
same,outcome,[14],inactive [setting not given]
same,outcome,[15],inactive
same,outcome,[16],inactive [setting not given]
CN1CCN(c2cc(N3CCCC3)c([N+](=O)[O-])cc2F)CC1,outcome,[17],inactive
O=[N+]([O-])c1cc2c(cc1CNCCc1ccc3c(c1)OCO3)OCO2,activation,[1],62% (active)
same,outcome,[2],inactive
same,outcome,[3],inactive
same,outcome,[4],inactive
same,inhibition,[5],91% (active)
same,inhibition,[6],39% (active)
same,outcome,[7],inactive
same,outcome,[9],inactive [setting not given]
same,outcome,[10],inactive
same,outcome,[11],inactive [setting not given]
same,outcome,[12],inactive
same,outcome,[13],inactive [setting not given]
same,outcome,[14],inactive [setting not given]
same,outcome,[15],inactive
same,outcome,[16],inactive [setting not given]
